Experimental data published in PubChem BioAssay (EPA / NIEHS).
Active and inactive are the calls of the source. The calls were made as follows: active = hit-call score of the fitted dose curve at least 0.9, where 1 is the maximum; inactive = score below 0.9.

Test: ATG_M_19_CIS: Attagene CIS-FACTORIAL HepG2 Assay for M19 Transcription Factor (Internal Marker) (AID 2282939)
Settings: HepG2 Attagene CIS-FACTORIAL M19 internal marker reporter; actives raise or lower the signal
Procedure: ATG_CIS is a cell-based, multiplexed-readout assay that uses HepG2, a human liver cell line, with measurements taken at 24 hours after chemical dosing in a 24-well plate.ATG_M_19_CIS is one of 52 assay component(s) measured or calculated from the ATG_CIS assay. It is designed to make measurements of mRNA induction, a form of inducible reporter, as detected with fluorescence intensity signals by Reverse transcription polymerase chain reaction (RT-PCR) and Capillary electrophoresis technology.Data from the assay component ATG_M_19_CIS was analyzed into 1 assay endpoint. This assay endpoint, ATG_M_19_CIS, was analyzed with bidirectional fitting relative to DMSO as the negative control and baseline of activity. Using a type of inducible reporter, measures of mRNA for gain or loss-of-signal activity can be used to understand the background control at the transcription factor-level as they relate to the gene . Furthermore, this assay endpoint can be referred to as a secondary readout, because this assay has produced multiple assay endpoints where this one serves a background control function. To generalize the intended target to other relatable targets, this assay endpoint is annotated to the background measurement intended target family, where the subfamily is internal marker.
Human liver HepG2 cells are transiently transfected with multiple reporter transcription units (MRTUs) in 6-well plates using FuGene 6 reagent (Roche; 3 ml FuGene/1 mg DNA). The MRTU constructs are regulated by a cis-regulating element (promoter). […] A major difference between the CIS and TRANS system is that in CIS activities of endogenous TFs are measured, whereas the TRANS assay evaluates changes in activities of exogenous, chimeric NR-Gal4 proteins. […] At the end of 24 hour incubation, total RNA was isolated using TriZol reagent (Invitrogen). The isolated RNA is then reverse-transcribed using oligo(dT) primer and Mo-MLV reverse transcriptase (Invitrogen) with DNAse I (Ambion) treatment for 30 min. The one-tenth of the produced cDNA was amplified by PCR using Taq DNA polymerase (Invitrogen) and two reporter sequence-specific primers. The PCR products were fluorescently labeled by primer extension with 6-arboxyfluorescein (6-FAM) 5'-labeled reporter sequence-specific primer (2 min at 95 C, 20 s at 68 C and 10 min at 72 C) and these products were digested with 5U of HpaI (New England Biolabs) for 2h at 37 C. The fragments were purified using Qiaquick PCR columns (Qiagen), analyzed on an ABI 3130xL genetic analyzer (Applied Biosystems) with peak positions identified by using a set of X-rhodamine (ROX)-labeled MapMarker1000 molecular weight standards (BioVentures). The raw capillary electrophoresis data was processed using Attagraph software (Attagene).

| Structure (SMILES) | outcome |
| --- | --- |
| COP(=O)(OC)O/C(C)=C/C(=O)N(C)C | inactive |
| CCCCC(C#N)(Cn1cncn1)c1ccc(Cl)cc1 (stereo not given) | inactive |
| CC(C)Oc1cccc(NC(=O)c2ccccc2C(F)(F)F)c1 | inactive |
| COc1ccc(-c2ccccc2)cc1NNC(=O)OC(C)C | inactive |
| COC(=O)NS(=O)(=O)c1ccc(N)cc1 | inactive |
| CC1(C)C(C(=O)OC(C#N)c2cccc(Oc3ccccc3)c2)C1(C)C (stereo not given) | inactive |
| CC1(C)C(C=C(Cl)Cl)C1C(=O)OC(C#N)c1cccc(Oc2ccccc2)c1 (stereo not given) | inactive |
| COCc1cnc(C2=NC(C)(C(C)C)C(=O)N2)c(C(=O)O)c1 (stereo not given) | inactive |
| CNC(=O)Oc1cccc2ccccc12 | inactive |
| CCNC(=O)NC(=O)C(C#N)=NOC | inactive |
| COCC(=O)N(c1c(C)cccc1C)C(C)C(=O)OC (stereo not given) | inactive |
| CNC(=O)N(C)c1nnc(C(C)(C)C)s1 | inactive |
| CCOc1nc(C(Cl)(Cl)Cl)ns1 | inactive |
| CC(C)N1C(=O)N(c2ccccc2)CSC1=NC(C)(C)C | inactive |
| Clc1cccc(C(Cl)(Cl)Cl)n1 | inactive |
| CCC(C)n1c(=O)[nH]c(C)c(Br)c1=O (stereo not given) | inactive |
| CN=C=S | inactive |
| CS(=O)(=O)c1ccc(C(=O)C2C(=O)CCCC2=O)c([N+](=O)[O-])c1 | inactive |
| COC(=O)NC(=S)Nc1ccccc1NC(=S)NC(=O)OC | inactive |
| CC(C)=CC1C(C(=O)OCc2coc(Cc3ccccc3)c2)C1(C)C (stereo not given) | inactive |

| Structure (SMILES) | outcome |
| --- | --- |
| CN/C(=N\[N+](=O)[O-])NCc1cnc(Cl)s1 | inactive |
| CCNP(=S)(OC)O/C(C)=C/C(=O)OC(C)C (stereo not given) | inactive |
| CC(C)N1C(=O)c2ccccc2NS1(=O)=O | inactive |
| COC(=O)N(C(=O)N1CO[C@@]2(C(=O)OC)Cc3cc(Cl)ccc3C2=N1)c1ccc(OC(F)(F)F)cc1 | inactive |
| C=CCOC(=O)C(C)(C)OC(=O)c1cc(-n2c(=O)cc(C(F)(F)F)n(C)c2=O)ccc1Cl | inactive |
| CCN(CC)c1nc(C)cc(OP(=S)(OC)OC)n1 | inactive |
| CO/N=C(/C1=NOCCO1)c1ccccc1Oc1ncnc(Oc2ccccc2Cl)c1F | inactive |
| Clc1nc(Cl)nc(Nc2ccccc2Cl)n1 | inactive |
| CC1(C)CCC(=Cc2ccc(Cl)cc2)C1(O)Cn1cncn1 (stereo not given) | inactive |
| CCN(CC)C(=O)C(C)Oc1cccc2ccccc12 (stereo not given) | inactive |
| CC(C)NC(=O)N1CC(=O)N(c2cc(Cl)cc(Cl)c2)C1=O | inactive |
| Cc1cc(C)nc(Nc2ccccc2)n1 | inactive |
| C=C(C)CN(CC)c1c([N+](=O)[O-])cc(C(F)(F)F)cc1[N+](=O)[O-] | inactive |
| Cc1nc(N(C)C)nc(OC(=O)N(C)C)c1C | inactive |
| Cc1c(COC(=O)[C@@H]2[C@H](/C=C(\Cl)C(F)(F)F)C2(C)C)cccc1-c1ccccc1 | inactive |
| O=c1n(Cl)c(=O)n(Cl)c(=O)n1Cl | inactive |
| COP(=S)(OC)SCn1nnc2ccccc2c1=O | inactive |
| COP(=S)(OC)Oc1ccc([N+](=O)[O-])c(C)c1 | inactive |
| OC(c1ccc(Cl)cc1)(c1ccc(Cl)cc1)C(Cl)(Cl)Cl | inactive |
| CCCN(CC)CC1COC2(CCC(C(C)(C)C)CC2)O1 (stereo not given) | inactive |
